Only some compounds are listed: those with a hit (about 15% of all), similar ones and a draw of the others.
ALOX12 inh – blocks human arachidonate 12S-lipoxygenase. P18054. purified 12hLO, xylenol orange hydroperoxide absorbance. Potency, µM (highest dose often 108 µM), inactives show top-dose activity change, negative = inhibition, hits mostly inhibitors. actives 1.1% (n = 580,000). AID 1671190
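Hydroperoxide product was detected by ferrous iron/xylenol orange as the 573 to 405 nm absorbance ratio. Arachidonic acid at 40 uM (final) was turned over for 30 min at room temperature by 150 nM human 12hLO, pH 7.0 Hepes buffer, after 15 min compound preincubation.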
ELG1 repair inh – blocks ELG1-dependent DNA repair in HEK293T cells | HEK293T ELG1-luciferase reporter, luminescence, 16 h; DNA damage induced by 5-fluorouridine | Potency, µM (doses to about 46.1 µM), for the others: at the highest dose activity change, negative = inhibition, hits mostly inhibitors | actives 2.3% (n = 330,000) | AID 504467; note: nearly all actives have a fitted effect of over 55% in size
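Luminescence from the luciferase reporter, measured 30 min after ONE-Glo reagent at room temperature, was the read-out. Beforehand, 2,000 cells per well were exposed for 16 hr at 37 °C to 5-fluorouridine together with compound or vehicle.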
TDP1 cell noCPT – qHTS for Inhibitors of human tyrosyl-DNA phosphodiesterase 1 (TDP1): qHTS in cells in absence of CPT. Potency, µM (titrated, usually from 46.2 µM), for the others: at the highest dose activity change, negative = growth inhibition, actives largely listed as inhibitors. actives 15% (n = 420,000). DT40 Tdp1-/- hTDP1 cells, no CPT, ATP luminescence, 48 h. AID 686978, 2013; note: nearly all actives have a fitted effect of over 55% in size
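Compound effects on proliferation are scored in DT40 Tdp1-/-;hTDP1 cells in the absence of CPT. ATP levels (CellTiter-Glo luminescence) are recorded after a ≥48 hr, 37 °C incubation.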
VP16 counter – counter-screen for ROR gamma inhibitors: Gal4-VP16 reporter; Drosophila S2 Gal4-VP16 UAS-luciferase, luminescence, 20 h; Potency, µM (top dose mostly 53.6 µM), inactives show at the top dose activity, negative = inhibition, most hits filed as inhibitors; actives 3.5% (n = 310,000);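 note: Gal4-VP16 expression switched on by copper sulfate through the metallothionein promoter; nearly all actives have a fitted effect of over 50% in size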
RORgamma inh – ROR gamma (mouse) transcription inhibition | Drosophila S2 Gal4-RORgamma UAS-luciferase reporter, 20 h | Potency, µM (highest dose often 53.6 µM), without a hit: at the top dose activity change, negative = inhibition, usual class: inhibitors | actives 5.4% (n = 310,000) | AID 2551 | P51450; note: nearly all actives have a fitted effect of over 60% in size
Target sequence (P51450 whole entry, looked up, the tested form may be a part): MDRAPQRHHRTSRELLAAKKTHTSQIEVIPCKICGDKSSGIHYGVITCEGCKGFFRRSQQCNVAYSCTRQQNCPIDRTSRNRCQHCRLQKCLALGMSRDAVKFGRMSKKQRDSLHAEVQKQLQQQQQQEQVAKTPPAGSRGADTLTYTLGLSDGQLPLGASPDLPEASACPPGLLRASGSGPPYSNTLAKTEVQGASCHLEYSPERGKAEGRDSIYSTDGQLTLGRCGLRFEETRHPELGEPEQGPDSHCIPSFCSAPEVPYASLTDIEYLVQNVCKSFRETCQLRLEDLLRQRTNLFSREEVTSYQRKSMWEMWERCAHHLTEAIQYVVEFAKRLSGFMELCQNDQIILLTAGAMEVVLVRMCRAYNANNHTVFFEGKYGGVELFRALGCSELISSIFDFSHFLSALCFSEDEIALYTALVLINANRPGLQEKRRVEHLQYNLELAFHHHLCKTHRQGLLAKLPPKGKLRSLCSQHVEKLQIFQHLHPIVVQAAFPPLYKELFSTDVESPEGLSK
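In this cell-based reporter format, copper sulfate (700 uM final) drives Gal4–ROR gamma fusion expression from a metallothionein promoter in Drosophila Schneider cells; compounds preincubated 1 hr, reporter read after 20 hr at ambient temperature.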
TDP1 cell CPT – growth inhibition of DT40 Tdp1-/-;hTDP1 cells with camptothecin (screen for TDP1 inhibitors). actives 12% (n = 420,000). chicken DT40 Tdp1-/-;hTDP1 cells + 20 nM CPT, ATP luminescence, 48 h. Potency, µM (doses to about 46.2 µM), without a hit: at the highest dose activity change, negative = growth inhibition, most hits filed as inhibitors. AID 686979; note: nearly all actives have a fitted effect of over 55% in size
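Cell growth measured by CellTiter-Glo luminescence after a minimum 48 h, 37 C compound exposure with 20 nM CPT in Tdp1-knockout DT40 cells stably expressing hTDP1, seeded 400/well; qHTS titration format.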
The depositor's hits bear a star; ? = inconclusive; . = no result given; [ ] = dose if it differs, or a comment. Calls come from the whole dose curve; as a rule, active = well fitted curve in the direction sought with a large enough effect; inconclusive = small, poorly fitted or top-dose-only effect, or another doubt; inactive = no such curve, though single readings can be large; an effect the other way counts as inactive or inconclusive. % is set by controls: 0 for no effect and ±100 for the full control effect; potency is the fitted concentration of half-maximal effect.

SMILES | ALOX12 inh | ELG1 repair inh | TDP1 cell noCPT | VP16 counter | RORgamma inh | TDP1 cell CPT
CCN(CC)C(=O)[C@@H]1CCC[C@@H](N(C)C)CN(C)C(=O)C1 | -19%[176 µM] | . | . | . | . | .
CC(C)Cc1ccc(C(C)CC2=CCC(CN(C)C)C2=O)cc1 (centres undefined) | -27% | . | 4.6µM* | . | . | 4.6µM*
CCNC(=O)C1CCN(S(=O)(=O)c2ccc(F)cc2)CC1 | 0% | 1% | 18µM* | 0% | -10% | ?
COc1c(/C=N/Nc2ccc([N+](=O)[O-])cc2[N+](=O)[O-])c(C)nn1-c1ccccc1 | 68% | -8% | ? | -4% | -1% | ?
COc1ccc(C(=O)/C=C2/c3ccccc3CC(C)(C)N2C)cc1 | 5% | 20% | 5.2µM* | -9% | 19% | 5.2µM*
COc1ccc(OC)c(NC(=O)N2CCCc3ccccc32)c1 | -6% | -10% | ? | 3% | 8% | ?
O=C(NCCC1CCCO1)c1cc(-c2ccncc2)nc2ccccc12 (centres undefined) | 10% | . | . | . | . | .
CCC(C)(C)n1nnnc1C(c1cccs1)N1CCc2ccccc21 (centres undefined) | -10% | ? | 16µM* | 11µM* | ? | 29µM*
Cn1c(=O)c2c(-c3ccccc3)n(-c3cccc(O)c3)cc2n(C)c1=O | -24% | . | 9.2µM* | . | . | 18µM*
CCc1cc(=O)n(CC(=O)N2CCN(c3ccc(F)cc3)CC2)c(N2CCOCC2)n1 | 40% | . | . | . | . | .
O=C(Cc1cccc(F)c1)NCc1nnc2c(-c3nc(C4CC4)no3)cccn12 | 47% | . | . | . | . | .
O=C(NCCc1ccccc1)c1nn(-c2ccccc2Cl)nc1CO | -20% | . | 13µM* | . | . | 12µM*
O=c1cc(-c2ccccc2)c2ccc3c(c2o1)CN(Cc1ccccc1)CO3 | -24% | . | ? | . | . | -14%
Cc1ccc(OCC(=O)Nc2ccc3nc(SCC(=O)N4CCOCC4)sc3c2)cc1 | 0% | . | 21µM* | . | . | ?
CCc1ccc(CNC(=O)C2CCN(S(=O)(=O)N3CCC(C)CC3)CC2)cc1 | 1% | -1% | 26µM* | -11% | 1% | ?
CC(=O)c1cccc(NC(=O)C2CCCN2S(=O)(=O)c2cccs2)c1 (centres undefined) | 5% | . | 10% | . | . | -2%
Cc1ccc(-c2nc3c4ccccc4ccn3c2Cc2ccsc2)cc1 | 27% | . | ? | . | . | 16µM*
O=C(c1ccc(Cl)cc1)N1CCC(N2CCNC2=O)CC1 | 8%[6.33 µM] | . | . | . | . | .
CNc1nnc(SCc2ccc(F)cc2Cl)s1 | 11% | . | . | . | . | .
NC(=O)c1ccccc1NC(=O)C(c1ccccc1)c1ccccc1 | 19% | . | 29µM* | . | . | ?
COC(=O)c1ccc(/C=C/C(=O)c2ccc(OC)cc2)cc1 | 12% | ? | 16µM* | -7% | 14% | ?
COc1ccc(-c2csc3ncn(-c4ccc(Cl)cc4)c(=O)c23)cc1OC | 2% | . | . | . | . | .
O=C(COc1ccc2ccc(=O)oc2c1)NCc1cccs1 | 25% | . | . | . | . | .
CCN1C(=O)/C(=C/c2nc3ccccc3c(=O)n2-c2ccccc2)c2ccccc21 | 10% | ? | 18µM* | 5%[0.365 µM] | -8% | 21µM*
COc1ccc(-c2noc([C@@H](C)NC(=O)c3cc(C)oc3C)c2C(=O)O)cc1 | 39%[176 µM] | . | . | . | . | .
SMILES | ALOX12 inh | ELG1 repair inh | TDP1 cell noCPT | VP16 counter | RORgamma inh | TDP1 cell CPT
O=C(NNc1ncccc1-n1cccc1)c1ccc(Cl)cc1 | 2% | ? | 7.3µM* | ? | ? | ?
O=C(C(=NNc1ccccc1)C(=S)Nc1ccccc1)c1ccccc1 | . | . | ? | . | . | 29µM*
COC1CCN(C(=O)Cc2c[nH]c3ncc(-c4cnn(C)c4)cc23)CC1 | 0%[176 µM] | . | . | . | . | .
Cc1ccc(-c2nn(-c3ccccc3)c3[nH]c(=O)c(CNCCN(C)C)cc23)cc1 | . | 3% | . | 7.9µM* | 4µM* | .
CCNC(=O)NC(=O)C(C)Sc1ccc(F)cc1 (centres undefined) | -4% | . | . | . | . | .
Cc1nc2cnc(N(C)C)nc2n(Cc2cccs2)c1=O | 0% | . | -29% | -2% | 0% | -14%
CC1=C[C@@H](CNC(=O)C(C)(C)C)[C@H](C(C)C)C[C@H]1CC(=O)N(C)Cc1cccnc1 | 9%[176 µM] | . | . | . | . | .
O=C(NCc1ccccc1)NC12CC3CC(CC(C3)C1)C2 | 0% | -8% | 21µM* | -4% | 8% | 15µM*
O=[N+]([O-])c1ccc(NC(=S)N/C(=N/CS(=O)(=O)c2ccccc2)c2ccccc2)cc1 | ? | ? | 23µM* | -8% | -34% | ?
CCn1c(CSc2nnc(-c3ccc4c(c3)OCO4)o2)nc2cc(S(=O)(=O)N(C)C)ccc21 | 0% | 15µM* | ? | 2% | 22% | ?
O=C(NNC(=S)NC(=O)c1ccc(Br)cc1)c1cccc([N+](=O)[O-])c1 | 40µM* | ? | 16µM* | ? | 14µM* | 18µM*
CCOc1ccc(NC(=O)CN(C)C(=O)CCCOc2ccc(Br)cc2)cc1OCC | ? | -18% | ? | . | . | 18µM*
Cc1ncoc1C(=O)N1CC[C@@H]2COCCN(Cc3ccncc3)[C@@H]2C1 | 44% | . | . | . | . | .
CC(=O)Nc1cccc(-c2cn3ccccc3n2)c1 | 2% | ? | 9% | -20% | 3% | 24%
CCOC(=O)C1(CCc2ccccc2)CCN(C(=O)c2cccc(C)n2)CC1 | -13% | 18% | ? | ? | 14% | ?
O=C(NCc1ccco1)c1ccc(-c2ccc(F)c(F)c2)c2ccoc12 | -6% | . | 18µM* | . | . | ?
COc1cc(C)c(NC(=S)Nc2cccc(Cl)c2)cc1OC | ? | 14% | -23% | -30% | ? | -12%
CN1CCN(Cc2c(O)ccc3occ(C(=O)c4ccccc4)c23)CC1 | 0% | -3% | -19% | 0%[0.365 µM] | 5% | ?
COc1cc(CC(=O)OCc2ccccc2C#N)ccc1C | 34% | . | . | . | . | .
O=C(Cc1cccc(Cl)c1)N1CCC(c2nn(-c3ccc(F)cc3)c(=O)[nH]2)CC1 | -19% | . | . | . | . | .
CCCC(C)NC(=O)c1ccc(OCc2ccc(Cl)cc2)c(OC)c1 (centres undefined) | -15% | 7% | 8.2µM* | -30% | -32% | ?
CCN(CC)CCCNC(=O)C1c2ccccc2C(=O)N(C)C1c1ccc(OC)cc1 (centres undefined) | -29% | 2% | 2.3µM* | -7% | 6% | -8%
COc1nc(OCC#N)nc(N2CCOCC2)n1 | 4% | . | . | . | . | .
